Molecular target: NTRK3
Assay: pooled miR-30 sensor sort-seq; sequence = guide strand
Details: shRNA
Also: reference of the scale not given here.

| Sequence | sensor-assay potency score (higher = more potent) |
| --- | --- |
| TAGAGCTCCATGTCCACGGCGT | 0.00985 |
| TAGACATCTCTGGACATGCCGA | -0.718 |
| TTGATCTCAGTCTTGCTGCAGA | 0.132 |
| TTGTGGGTCACAGTGATAGGAG | -0.852 |
| TTCACTAGCAGATTCGCTCCAA | 0.574 |
| TTAATGTGCTGCACATACGTGT | 0.37 |
| TAGACAGTGAGGGCAACACTGG | -1.18 |
| TCTCTGTAGTGAACTTCCGGTA | -0.729 |
| TAGAACTTGACAATGTGCTCAT | 0.762 |
| TTCATTCCAAATTTGGACCGTC | 0.838 |

Molecular target: NUDT12
Assay: as above
Details: shRNA

| Sequence | sensor-assay potency score (higher = more potent) |
| --- | --- |
| TATATTGACAACTTAAAGGTAA | -0.0673 |
| TAATAGTATGCTTTTCTCCTTC | 0.381 |
| TTAATTTCTGTAGACACTGCTA | 0.0613 |
| TAGTAAATTAGCTATATGCTTA | -0.516 |
| TTAAATATGTAAATCTGCCTGG | 0.199 |
| TTAACTTGGCAATATCTCCTTC | 0.732 |
| TATATCTGTGTAGTTCAGCTGA | 0.275 |
| TATTATTACATTCATTTCCAGT | -0.883 |
| TTTTGCTTTCTCTAGAATCTTA | 0.0347 |
| TTTAACATTATGAAAACCTGGA | 0.224 |
| TTTCTCTAGAATCTTACTGATT | -0.991 |

Molecular target: NUDT17
Assay: as above
Details: shRNA

| Sequence | sensor-assay potency score (higher = more potent) |
| --- | --- |
| TCTCTGTCCCATCCTCTGCGGC | -1.35 |
| ATACAGAACAATGTGATGGTAT | 0.6 |
| TTCCACTGCAAGGACAGAGGGT | -0.741 |
| TAAGCTGCACTTTTACACGGTG | -0.247 |
| TTGTCCTCTGCCATGGTTGGGA | -0.492 |
| TTGAGGGCAAACTTGGTTCCAG | -0.0646 |
| TGTTCCATTCTTCCTTTGCTGG | -1.04 |
| TTCTCGAAGCCCTCCGTCCAGC | -1.17 |
| TTAGCAAGACAGTCTTGTCGCT | 0.135 |
| TAGCAAGACAGTCTTGTCGCTG | -0.0193 |
| AGCAAGACAGTCTTGTCGCTGG | -0.353 |
| TTTGGGTTTGGTTGGATCCGGG | -0.403 |

Molecular target: NUDT18
Assay: as above
Details: shRNA

| Sequence | sensor-assay potency score (higher = more potent) |
| --- | --- |
| TCCTCCATCACCTTCCACCAAG | -1.79 |
| TAGCTCTTGGGGCAGAATGAGA | -1.69 |
| ACTAACACCCACACTGTCTGGG | -0.0585 |
| AACTTTTGGGGGTTCATCCTGG | -0.225 |
| ATCACTGTGATCTCGGCCCAGG | -0.975 |
| TTGATCTCCACCACCAAGTGGT | 0.0788 |
| TTGCAGGTCTTCCTCCATCACC | -1.52 |
